# Screening results deposited in PubChem BioAssay by Emory University Molecular Libraries Screening Center.
# Sampled rows, rich in hits. Any-hit rate of the full collection: about 3.7%.
# ERa SRC1 inh = ERα–SRC-1 coactivator interaction inhibitors, primary screen, biochemical, TR-FRET, ERα LBD, estradiol-bound; Estrogen receptor (Homo sapiens), P03372; TR-FRET ER-alpha LBD / SRC-1 peptide; inhibition, % at 25.6 µM; 1.7% of 86,000 active; in the data active = inhibition above about 50%;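 note: 0% = receptor plus peptide control and 100% = peptide only without receptor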
# ERa SRC1 pot = enhancers of ERα–SRC-1 coactivator binding, primary screen, biochemical, TR-FRET, ERα LBD, low estradiol. TR-FRET ERalpha-LBD/SRC-Cy5 coactivator binding, 2 h; 100 = basal binding, no effect. 1.3% of 86,000 active. coactivator binding (% of control), % at 25.6 µM. AID 639, 2007; in the data active = activity above about 200%;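 note: binding measured in presence of low estradiol as agonist stimulus; 0% = peptide alone without receptor and 100% = receptor with peptide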
# Smad3 inh = Smad3/FoxH1 peptide binding inhibitors, primary screen, biochemical, TR-FRET; inhibition, % at 25 µM; 0.29% of 88,000 active; AID 630, 2007; TR-FRET Smad3/Dy647-FoxH1 peptide binding, europium anti-His; Mothers against decapentaplegic homolog 3 (Homo sapiens), P84022;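 active = compounds that reduce the energy-transfer binding signal between the protein and its labelled peptide by more than half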;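 note: 0% = Smad3 plus labelled peptide maximal FRET and 100% = peptide-only background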
# ERb SRC1 inh = inhibitors of ERβ-SRC1 coactivator interaction, primary screen, biochemical, TR-FRET, ERβ LBD, SRC-1 peptide; 1.3% of 86,000 active; Estrogen receptor beta (Homo sapiens), Q92731; inhibition, % at 25.6 µM; TR-FRET ER-beta LBD / SRC1-Cy5 peptide binding; receptor agonist-loaded with 1 µM estradiol;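 active = compounds whose percent inhibition of the receptor-coactivator binding signal exceeds about 50% in the single-dose screen, limit read from the data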;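 note: 0% = receptor plus peptide wells without compound and 100% = peptide-only wells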
# Starred values were filed as active, the others as inactive; i = inactive; nt = not tested or not shown; + = active, no number; [ ] = remark or other dose.
SMILES,ERa SRC1 inh,ERa SRC1 pot,Smad3 inh,ERb SRC1 inh
CC[C@@H](CS(=O)(=O)O)[N+](=O)[O-],nt,nt,22,nt
CCCCNC(=O)CC1SC(=NCC)N(CC)C1=O (stereo unspecified),5,116,11,-37
CC(C)Oc1cc(O)c2c(c1)OCC=C2CCC(=O)O,nt,nt,5,nt
O=C(O)c1c2c(c(O)c3c1CN(C1CCCCC1)CO3)OCN(C1CCCCC1)C2,nt,nt,62*,nt
COc1ccc2cc(CN(CC3CCCO3)S(=O)(=O)c3ccccc3Cl)c(=O)[nH]c2c1 (stereo unspecified),7,90,9,-2
N#CC(C(=O)Nc1ccc(Cl)c(Cl)c1)=C1Nc2ccccc2N1,79*[fluorescence artefact?],46,-19,70*[fluorescence artefact?]
Cc1nc(CN2CCN(C(=O)c3ccc(C(C)(C)C)cc3)CC2)cs1,2,92,-6,-1
C/C(N)=C(/C#N)C(=O)CSc1nnnn1-c1ccc(C)cc1,51*[fluorescence artefact?],59,11,64*
CCOc1ccccc1C(=O)N1CCN=C1SC,-2,90,1,87*
CC(C)(C)NC(=O)c1cccc(NC(=O)c2ccc(NC(=O)c3ccco3)cc2)c1,11,95,8,6
Cc1oc(C(=O)O)cc1COc1cccc2cccnc12,20,99,4,59*[fluorescence artefact?]
Cc1cc(C)c2c3c(sc2n1)C(=O)N(Cc1ccccc1)CC(=O)N3,-4,99,4,-7
Cc1cccc(Nc2nn3c(=O)c4ccccc4nc3s2)c1,66*[fluorescence artefact?],221*[fluorescence artefact?],-18,58*[fluorescence artefact?]
C=C(Br)CN(C)CC(=C)Br,nt,nt,0,nt
COc1cc(OC)cc(-c2nc(-c3cc4cc(C)ccc4nc3OC)no2)c1,11,175,21,37
COc1ccc(NC(=O)Cn2nnc(-c3ccccc3NC(=O)c3cccs3)n2)cc1,33,237*[fluorescence artefact?],0,30
CCOC(=O)N1CCC(N2C(=O)c3ccccc3C2Nc2cc(C(=O)OC)cc(C(=O)OC)c2)CC1 (stereo unspecified),7,105,-2,-16
Cc1cc(C(F)(F)F)c2c(N)c(C(=O)Nc3cc(C)on3)sc2n1,2,214*[fluorescence artefact?],41,20
COc1cccc(NS(=O)(=O)c2ccc3[nH]cc(C(=O)NCCN4CCOCC4)c(=O)c3c2)c1,26,53,20,-22
O=C(O)c1ccc(N[C@H](c2ccccc2)c2ccc3cccnc3c2O)cc1,nt,nt,10,nt
CCCOc1ccccc1NC(=O)c1ccc(N)cc1,-6,104,-3,-8
Cc1cc(NC(=O)COc2cccc3cccnc23)no1,64*[fluorescence artefact?],52,-7,50*[fluorescence artefact?]
O=C(c1ccccc1)N1CCN(C2CCCCCC2)CC1,7,113,3,3
Cc1nc2ccccc2nc1-c1ccc(N=[N+]([O-])c2ccc(-c3nc4ccccc4nc3C)cc2)cc1,nt,nt,16,nt
N#Cc1c(SCC(N)=O)nc2c(c1-c1ccc(OCc3ccccc3)cc1)CCCC2,-13,+[fluorescence artefact?],-124,-7
SMILES,ERa SRC1 inh,ERa SRC1 pot,Smad3 inh,ERb SRC1 inh
c1ccc(CN(CC2=NCCN2)c2ccccc2)cc1,-6,119,5,4
O=C(N/N=C1\CCCc2ccccc21)c1cccc([N+](=O)[O-])c1,10,109,5,2
O=C(CCn1nnc2ccccc21)Nc1nnc(-c2ccccc2F)s1,10,248*,-11,-1
CCN(c1ccccc1)S(=O)(=O)c1cc(C(=O)O)ccc1C,76*,12,15,74*
O=C(Nc1cccc2nsnc12)c1ccc2c(c1)OCCO2,-9,114,9,-5
Cc1cc(C(=O)COc2ccc3ccc(=O)oc3c2)c(C)n1Cc1cccs1,58*[fluorescence artefact?],347*[fluorescence artefact?],-20,37
CCOc1ccc2nc3cc(N=Nc4ccc(N)nc4N)ccc3c(N)c2c1,nt,nt,-6,nt
Cc1cc2ccccc2nc1SCC(=O)N1c2ccccc2CC1C (stereo unspecified),1,101,-19,0
CSc1nnc2c3cc(C)ccc3n(Cc3ccccc3)c2n1,68*[fluorescence artefact?],105,-23,54*[fluorescence artefact?]
COc1ccc(OC)c(NC2c3ncccc3C(=O)N2Cc2ccco2)c1 (stereo unspecified),-4,53,6,13
CCCC(=O)Nc1ccc(-c2nc3cc(C)c(C)cc3o2)c(O)c1,50,190,-26,40
